a7 integrin act = qHTS for Activators of Integrin-Mediated Alleviation for Muscular Dystrophy | Potency, µM (doses to about 38.3 µM), for inactives: at the top dose activation, usual class: activators | AID 624291, 2012 | 350,000 tested, 0.064% active | alpha7betagal myoblasts, beta-gal FDG fluorescence, 48 h; active means well fitted activation curve with a large enough effect; inconclusive means small, poorly fitted or top-dose-only effect; inactive means no such curve, though single readings can be large or run the other way;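 further: potency means the concentration at half of the fitted maximal effect; 100% = response of the positive control SU9516; nearly all actives have a fitted effect of over 60% in size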
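Alpha7betagal+/- myoblasts (passage 13) were plated 16-24 hr, then exposed to compounds (1:260 dilution of DMSO stock) for 48 hours at 37C. After MPER lysis, β-galactosidase reporter activity was read as FDG fluorescence (ex 480/em 540) after 30 minutes.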
D3 antag = qHTS of D3 Dopamine Receptor Antagonist: qHTS. D(3) dopamine receptor (Homo sapiens), P35462. D3R cells, DiscoveRx beta-arrestin luminescence, antagonist mode; stronger effect = lower value. max response, negative = inhibition, %. 360,000 tested, 2.5% active. AID 652054, 2013; in the data active means max response below about -50%; inconclusive means no clear call, values can overlap the other calls; further: on the % scale 0 is the no-effect control and ±100 the full control effect
Target sequence (P35462 whole entry, looked up): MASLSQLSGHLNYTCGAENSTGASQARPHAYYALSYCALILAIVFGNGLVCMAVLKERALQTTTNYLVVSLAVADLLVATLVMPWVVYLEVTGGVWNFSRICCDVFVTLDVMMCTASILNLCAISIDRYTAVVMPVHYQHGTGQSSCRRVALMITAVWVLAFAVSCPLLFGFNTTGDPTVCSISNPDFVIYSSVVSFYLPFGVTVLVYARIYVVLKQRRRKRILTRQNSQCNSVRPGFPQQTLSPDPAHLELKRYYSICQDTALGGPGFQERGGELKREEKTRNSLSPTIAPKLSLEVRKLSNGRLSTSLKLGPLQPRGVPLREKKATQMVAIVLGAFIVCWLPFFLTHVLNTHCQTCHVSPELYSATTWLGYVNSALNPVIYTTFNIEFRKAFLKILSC
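Cells plated overnight at 1500 cells/well, then exposed to library compounds with dopamine controls for 90 minutes at 37 degrees C. DiscoveRx reagent added for 30–60 minutes at room temperature; luminescence read, quantitative HTS format.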
DRD3 agonist = qHTS of D3 Dopamine Receptor Agonist: qHTS; D3R DiscoveRx beta-arrestin cells, luminescence, 90 min; max activation, %; 410,000 tested, 0.58% active; AID 652048, 2013; in the data active means max activation above about 30%; further: 0% is about no effect
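Cells at 1500/well, incubated overnight, then treated with pinned compounds (dopamine as control) for 90 min at 37 degrees C. DiscoveRx reagent added for 30 - 60 minutes at room temperature; luminescence read.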
The depositor's hits bear a star; ! = not confirmed by another sample. The list is not random: actives were taken first. Their share in the collection is about 2.9%.

For CC(NC(=O)CCc1nc2cc(S(=O)(=O)N3CCOCC3)ccc2n1C)c1ccc(S(N)(=O)=O)cc1 (stereo unspecified) the results were a7 integrin act 11%, D3 antag 27 and DRD3 agonist 7.
Screening Cc1ccc(NC(=O)COc2ccc(-n3cnnn3)cc2)cc1C returned a7 integrin act -6%, D3 antag 4 and DRD3 agonist 8.
CC1(C)CC(=O)C2=C(C1)OC1=C(C(=O)CC(C)(C)C1)C2c1cccc([N+](=O)[O-])c1 was read as a7 integrin act -27%, D3 antag -78* and DRD3 agonist -13.
Screening CC1CCN(C(=O)c2cccc(NC(=O)c3cccs3)c2)CC1 returned a7 integrin act -21%, D3 antag 7 and DRD3 agonist 3.
For O=C1CCN=C(Nc2ccc(F)cc2)N1Cc1ccccc1 the results were a7 integrin act -1%, D3 antag 4 and DRD3 agonist 2.
OCC1OC(n2ccc3c(NO)ncnc32)C(O)C1O (stereo unspecified) was read as a7 integrin act inconclusive, D3 antag inconclusive and DRD3 agonist -6.
`Cc1ccc2nc(NC(=O)c3ccccn3)sc2c1` gave a7 integrin act -58%, D3 antag inconclusive and DRD3 agonist -7.
Screening CCc1ccc(C(=O)NNc2ccc(C)c(Cl)c2)cc1 returned a7 integrin act -11%, D3 antag inconclusive and DRD3 agonist -11.
Screening CCOc1ccc(Cl)cc1-c1cc(C(=O)NCC2CCCCC2)[nH]n1 returned D3 antag inconclusive and DRD3 agonist -20.
`COc1ccc(C(=O)/C=C/c2ccc(O)cc2)c2c1CC(O)C(C)(C)O2` (stereo unspecified) gave a7 integrin act 20%, D3 antag -16 and DRD3 agonist -25.
For CC(=O)Nc1cc(-c2ccc(F)cc2)cn2c(-c3ccc(F)cc3)cnc12 the results were D3 antag -11 and DRD3 agonist 0.
For Cn1c(-c2ccccc2)c(C(=O)CCl)c2ccccc21 the results were a7 integrin act -66%, D3 antag -51* and DRD3 agonist -6.
`O=c1cc(CN2CCN(c3ccccc3F)CC2)c2c(ccc3ccccc32)o1` gave D3 antag 0 and DRD3 agonist 3.
`O=C(Nc1ccc(Cl)c(C(F)(F)F)c1)C1Cc2c(-c3ccccc3)ccnc2O1` (stereo unspecified) gave D3 antag inconclusive and DRD3 agonist -1.
Screening CCc1ccc(CNC(=O)c2cc3c(=O)n(Cc4cccs4)ccc3nc2C)cc1 returned DRD3 agonist -13.
Screening CCCCOc1ccc(C(=O)NCc2ccccn2)cc1 returned a7 integrin act 10%, D3 antag -7 and DRD3 agonist -11.
Screening CC(C)(C)c1ccc(-n2nc(C(N)=O)c(O)cc2=O)cc1 returned a7 integrin act -18%, D3 antag -3 and DRD3 agonist 3.
Screening COCCNC(=O)c1ccc(C2SCC(=O)N2Cc2ccco2)cc1 (stereo unspecified) returned a7 integrin act -11%, D3 antag -2 and DRD3 agonist 1.
`CCCCN1C(=O)C(=O)c2cc(Cl)ccc21` gave a7 integrin act -43%, D3 antag -120* and DRD3 agonist -11.
Screening CCOC(=O)C1CCN(C(=O)COC(=O)COc2ccc(Cl)cc2)CC1 returned a7 integrin act 6%, D3 antag 7 and DRD3 agonist -6.
For O=C(Nc1ccc(CN2CCCCC2)cc1)Nc1ccc(Br)cc1Cl the results were a7 integrin act 35%, D3 antag -79* and DRD3 agonist -29.
Screening Nc1nc(CN2CCN(c3ccccc3F)CC2)nc(N2CCCc3ccccc32)n1 returned a7 integrin act -8%, D3 antag -24 and DRD3 agonist 32*.
Screening Nc1cc(N)nc(SCC(=O)NC(=O)NC2CCCC2)n1 returned a7 integrin act -1%, D3 antag -6 and DRD3 agonist 6.
`CCCCNC(=O)c1onc(CSc2ccc(F)cc2)c1C(=O)NCCCC` gave a7 integrin act 23%, D3 antag 0 and DRD3 agonist -1.
CC(C)(C)N/N=C/c1cc(Cl)cc([N+](=O)[O-])c1O was read as a7 integrin act 7%, D3 antag -110* and DRD3 agonist -16.
Screening CC(=O)N1CCc2cc(N=NC3=C(O)CCCC3=O)ccc21 returned a7 integrin act -9%, D3 antag -11 and DRD3 agonist -5.
For c1ccc(Cn2nnnc2C(c2ccccc2)N2CCN(c3nc4ccccc4s3)CC2)cc1 (stereo unspecified) the results were a7 integrin act -19%, D3 antag 1 and DRD3 agonist 4.
`COc1ccc(OCc2nnc(SC(C)C(=O)Nc3ccc(N4CCOCC4)cc3)n2C)cc1` (stereo unspecified) gave a7 integrin act 15%, D3 antag -77* and DRD3 agonist -11.
C/C(=N\NC(N)=O)c1cc(Cl)cc(Cl)c1O was read as a7 integrin act -1%, D3 antag -82* and DRD3 agonist -26.
`Cc1ccc(CN2CC(N3CCN(C4CCN(C)CC4)CC3)CS2(=O)=O)cc1` (stereo unspecified) gave D3 antag inconclusive and DRD3 agonist -5.
Screening CCCCCCCCCCCCN1[C@@H](CC(=O)OC)c2cc(F)ccc2S1(=O)=O returned a7 integrin act -24%, D3 antag 30 and DRD3 agonist 9.
For COc1ccc(OCC(O)Cn2c(N3CCCCC3)nc3c2c(=O)n(C)c(=O)n3C)cc1 (stereo unspecified) the results were a7 integrin act -8%, D3 antag 57 and DRD3 agonist 1.
`CCc1cc(C(=O)Nc2ccc(S(=O)(=O)NC3=NCCCCC3)cc2)sc1C` gave a7 integrin act 8%, D3 antag -23 and DRD3 agonist 0.
Screening CN(C)C(CNC(=O)c1ccc(Br)cc1)c1ccco1 (stereo unspecified) returned a7 integrin act 6%, D3 antag -63* and DRD3 agonist -25.
Cc1cccnc1C(NC(=O)C1CCN(Cc2ccc3ccccc3n2)CC1)c1ccc(Cl)cc1 (stereo unspecified) was read as D3 antag -68* and DRD3 agonist -12.
`O=C1CCCN1c1cc(Cl)cc(Cl)c1` gave a7 integrin act 9%, D3 antag -55* and DRD3 agonist -24.
`COc1ccc(C(=O)NC2CCCN(Cc3ccccc3F)C2)c(OC)c1OC` (stereo unspecified) gave a7 integrin act -1%, D3 antag -12 and DRD3 agonist -9.
`O=C1Nc2ccccc2Oc2cc(Oc3ccc(Cl)cc3)ccc21` gave DRD3 agonist 17.
Screening C=CCc1cc(OC)ccc1OCCON1C(=O)CCC1=O returned a7 integrin act -11%, D3 antag -5 and DRD3 agonist 4.
For Cc1c(C(=O)Nc2cccc(C(F)(F)F)c2)oc2ccc(S(=O)(=O)N3CCC4(CC3)OCCO4)cc12 the results were DRD3 agonist 12.
`CCOc1ccc2nc(NC(=O)c3ccccn3)sc2c1` gave a7 integrin act -77%, D3 antag -63* and DRD3 agonist -23.
For CS/C(N)=N/N=C/c1ccc([N+](=O)[O-])cc1 the results were a7 integrin act 30%, D3 antag -51* and DRD3 agonist -1.
Screening Cn1c(CCN2CCN(c3ccccn3)CC2)nc2cc(NS(=O)(=O)c3ccc(Cl)cc3)ccc21 returned a7 integrin act 0%, D3 antag -69* and DRD3 agonist -10.

Screening data (PubChem)
